In article PMC12864922, “TDP-43 directly inhibits mRNA accumulation in neurites through modulation of mRNA stability”:
The full ranking holds about 9,900 sequences; the median of “r (bound/input frequency ratio)” is about 0.7, and the highest 2% start at about 6.5. The sample holds the highest values, similar sequences and a random draw of the others, so the mix is not that of the screen.

B1: ENSMUSG00000043670.304|Diras1 (ssRNA)
RNA: GGGAGUUCUACAGUCCGACGAUCGCUUCGAUAUCCGCAUGCUAGUCACAAAGAGACAGAGAAGCAGAAAGAAGGCUGAAGCCAGAUGACCAAGUAGGCCGGACCCCACUGUGUUCCCUUCUGUGUGCCAGGCACAGGGAGAGCCACAGCCUGAAGCCUGAGUCUGAGCAUAGCUGAGCCCUGACCUCUAGCCAGCCCAGGGCCCCCACAGCUGCCACCUGCUCCCAAGCCCCGGGAGUGGCUCCUGGCUGGACAGGGGGUCACAGCCCUUUCUCAGGGACACACCCUGAUAGCACAAUCUCUGCUCUUGCGGUCGCACUAGUGUGGAAUUCUCGGGUGUCAAGG
B2: ENSMUSG00000029636.41|Wasf3|31:35;229:235 (ssRNA)
RNA: GGGAGUUCUACAGUCCGACGAUCGCUUCGAUAUCCGCAUGCUACACAUCCUUCUGGAUUUGUUGAGUAUUUACACACAAAUACUUAAGUGCCACAGAACACAGCACACCGUGCUGCACACCAGGAAACUCGCAGUAUUAGUGCAUCACCCUGGAACAGCAUCUUGCUUCCCUCUCAGCCGUGAGAGUCCCCUCUCCUGUCCAUCCUGAUUUGGUGGGCUUGCCACGUAUCUGCGCAGCUGCCCCACGUCAGCUCUCUGCAAGAUCACUGGCACACACACUCAGUGAUGUCUUCCAACCAGUGGCUCUUGCGGUCGCACUAGUGUGGAAUUCUCGGGUGUCAAGG
B3: ENSMUSG00000029028.57|Lrrc47 (ssRNA)
RNA: GGGAGUUCUACAGUCCGACGAUCGCUUCGAUAUCCGCAUGCUAGUAGAUCUUUGUAGGUGUAGGUAUGCUGUAGGUAUCUGGGUGUGGGUAUGCUGUAGAUGUCUGUGUAGGUGUGGAUAUGCUGUAGGUAUCUGGGUGUGCUGUAGGUGUCUGUGUGGGUGUGGGUGUGCUGUGGGUGUCUGUGUGGGUGUGCUGUAGGUGUCUGUAGGUGUGGGUAUGCUGCAGGUGUGGGUGUGCUGUAGAUCUCUAUAGGUGUGGGUGUGCUGUAGGGGUCUGUGUGGGUAUAGGUGUGGGUGUGCUGUCUCUUGCGGUCGCACUAGUGUGGAAUUCUCGGGUGUCAAGG
B4: ENSMUSG00000061578.309|Ksr2 (ssRNA)
RNA: GGGAGUUCUACAGUCCGACGAUCGCUUCGAUAUCCGCAUGCUAAAGUAAGAGAGGAGAGAGCCAGGGAGGGCUGAAGCUCUGGGACCCUGAAGUGUCCCCCGGGAACUGGGACUCACUCAUCUUCUCCUGUUUGUAGCUCAAUGACCCAGUGGGUCACAGUUCUAGGCGCUCCAAGGAAGCCAGGGGAGGGGGACUCCUCAGGAAGGAGUGACCAGUCACCUGCCUCCCAGGGUUCUGCCUUGCCCUUAAGCUAGGGUCCUUCAAGCAUCCACAGACUUAGAGUGUGGUGGUAACAUGCUUGUCUCUUGCGGUCGCACUAGUGUGGAAUUCUCGGGUGUCAAGG

These binders were tested against TDP-43 (Homo sapiens, UniProt Q13148 1-414) (assay: RNA Bind-n-Seq with designed 260-mer pool; 25 mM Tris-HCl, 150 mM KCl, 3 mM MgCl2, BSA (printed 500 mg/mL), 20 units/mL SUPERase IN; pH not stated; 500 nM RNA pool, 1 h, 4 C; TDP-43 5, 50, 500 nM; high values mean tight binding). Details: protein: recombinant; tags: SBP (GST cleaved off with PreScission; pGEX-GST-SBP).
TDP-43, sequence (Q13148 whole entry): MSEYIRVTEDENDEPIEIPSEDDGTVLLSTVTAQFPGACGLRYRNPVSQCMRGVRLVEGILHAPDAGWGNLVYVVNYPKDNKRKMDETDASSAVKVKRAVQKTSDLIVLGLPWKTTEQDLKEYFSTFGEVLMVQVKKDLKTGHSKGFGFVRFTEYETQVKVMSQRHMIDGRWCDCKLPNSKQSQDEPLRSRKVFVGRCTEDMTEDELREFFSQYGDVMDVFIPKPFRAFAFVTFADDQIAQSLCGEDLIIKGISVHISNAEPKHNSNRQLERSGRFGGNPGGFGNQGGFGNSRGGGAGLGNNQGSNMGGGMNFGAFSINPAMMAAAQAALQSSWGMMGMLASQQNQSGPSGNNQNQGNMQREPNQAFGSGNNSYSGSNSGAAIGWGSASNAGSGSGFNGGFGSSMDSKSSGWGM
In short: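 For each oligo, R gives binding as its mapped-read-normalized abundance after pulldown divided by its abundance in input. Bead-captured SBP-tagged TDP-43 (5, 50 or 500 nM) was incubated with 500 nM of an in vitro-transcribed 260-nt 3′ UTR oligo pool for 1 h at 4 °C in 25 mM Tris-HCl, 150 mM KCl, 3 mM MgCl2, BSA and SUPERase IN on streptavidin beads. Washed, biotin-eluted RNA was reverse transcribed, PCR-amplified and sequenced.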

Binder	binding signal
B1	0.472 R (bound/input frequency ratio)
B2	0.406 R (bound/input frequency ratio)
B3	6.24 R (bound/input frequency ratio)
B4	1.33 R (bound/input frequency ratio)
